Results taken from PubChem BioAssay.
The source made the active and inactive calls.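 Rule for the calls, unless noted: active = inhibition above 20% together with a positive visual image hit; inconclusive = visual image hit but inhibition not above 20%; inactive = no visual image hit.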

Experiments:
[1] = inhibitors of TNFa-induced NFkB p65 translocation, primary screen, imaging, HUVEC, MLSMR starter and 10KST1 sets (AID 438); conditions: HUVEC TNFa-induced p65 nuclear translocation; cell count: measured here: nuclei count (cytotoxicity indicator), at 2.08 µM; inhibition: at 2 µM, stronger effect = higher value, 0% TNFa-plus-vehicle, 100% no-TNFa wells;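 note: compound added about 3h40 before a 20 min TNFalpha stimulation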;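 for inhibition: signal is the nuclear over cytoplasmic p65 intensity ratio per well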
[2] = reduction of polyQ htt aggregates in cells – imaging, exon1htt(103Q)mCFP cells, high-content imaging, primary screen (AID 483;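 active = visual image review flags a hit and inhibition of aggregation exceeds 20%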;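 note: compound exposure lasted 3 days before fixation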;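 for nuclei count: percent of the per-plate median nuclei count of sample wells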); conditions: exon1htt(103Q)mCFP cell line, aggregate imaging, at 2 µM; inhibition of aggregation: stronger effect = higher value; nuclei count: measured here: cell count, toxicity
[3] = endothelial E-selectin expression blockers – imaging, HUVEC, immunofluorescence, MLSMR starter and 10KST1 sets, primary screen (AID 487;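 active = visually confirmed hit in the image check and inhibition above 20%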;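 for inhibition: signal is fraction of cell area covered by stained E-selectin grains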;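 for nuclei count: 100% = median nuclei count of all wells on the same plate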); conditions: HUVEC TNFalpha-induced E-selectin immunofluorescence imaging, at 2 µM; inhibition: stronger effect = higher value; nuclei count: measured here: cell number, toxicity
[4] = molecular target: Voltage-gated potassium channel subunit beta-2 (Rattus norvegicus) (UniProt P62483); assay: inhibitors of rat Kvbeta2 reductase activity – biochemical, NADPH fluorescence, primary screen (AID 622;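 active = fluorescence slope higher than the sample average by over 3 SD, cut at about -0.22 in these data, passing the limit was not always enough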;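 note: slope of raw intensity against log time taken from 70 to 1610 s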); conditions: recombinant KvBeta, 4-cyanobenzaldehyde reduction, at 10 µM, stronger effect = higher value
[5] = molecular target: Voltage-gated potassium channel subunit beta-2 (Rattus norvegicus) (UniProt P62483); assay: enhancers of rat Kvbeta2 NADPH turnover – biochemical, NADPH fluorescence, primary screen (AID 623;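 active = NADPH fluorescence slope more negative than the mean of all samples by about 3 SD, 99.7% confidence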;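 note: fluorescence intensity change per second fitted from 20 to 320 s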); conditions: Recombinant KvBeta, NADPH fluorescence decrease slope, 10 min; at 10 µM; stronger effect = lower value
[6] = molecular target: Alpha-2C adrenergic receptor (Homo sapiens) (UniProt P18825); assay: compounds altering alpha2C-coupled GIRK flux – cell-based, HEK293 alpha2C/GIRK1/2, thallium flux, primary screen (AID 624;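 active = fluorescence slope after compound addition differing from the mean of all screened samples at 99.7% confidence, in either direction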;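 note: slope of fluorescence ratio to pre-addition baseline per second over 15 to 24 s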); conditions: thallium flux BTC fluorescence, at 10 µM, actives lie on both sides
[7] = blockers of RIG-like receptor reporter activation – cell-based, Sendai virus stimulus, luciferase, 10K MLSCN set, TLR/RLR signaling modifier project, primary screen (AID 602276;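 active = inhibition at or above 50% at 10 µM; inactive = inhibition below 50%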;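 note: firefly luciferase from ISG56 promoter only with Renilla not read in this screen; 0% = Sendai virus plus DMSO and 100% = medium plus DMSO without virus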); conditions: HEK293 RL24 IRF3 luciferase reporter, at 10 µM, stronger effect = higher value
[8] = TLR3 IRF3 reporter activation blockers – cell-based, poly I:C stimulus, luciferase, 10K MLSCN set, primary screen (AID 602277;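 active = inhibition of the reporter signal at or above 50%; inactive = inhibition below 50%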); conditions: HEK293-TLR3 RL24 IRF3 luciferase reporter, at 10 µM, stronger effect = higher value

Voltage-gated potassium channel subunit beta-2 (Rattus norvegicus), sequence (P62483 whole entry, looked up): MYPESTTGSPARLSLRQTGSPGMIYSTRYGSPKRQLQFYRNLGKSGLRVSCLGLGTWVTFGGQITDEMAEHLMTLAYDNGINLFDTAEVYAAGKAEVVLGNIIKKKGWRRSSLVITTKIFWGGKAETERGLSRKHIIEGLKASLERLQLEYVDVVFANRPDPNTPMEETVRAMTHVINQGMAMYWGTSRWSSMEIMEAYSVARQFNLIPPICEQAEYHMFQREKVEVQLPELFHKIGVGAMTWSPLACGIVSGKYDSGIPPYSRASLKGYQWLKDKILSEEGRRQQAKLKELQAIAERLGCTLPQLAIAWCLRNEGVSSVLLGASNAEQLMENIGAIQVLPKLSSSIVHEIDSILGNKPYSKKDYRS
Alpha-2C adrenergic receptor (Homo sapiens), sequence (P18825 whole entry, looked up): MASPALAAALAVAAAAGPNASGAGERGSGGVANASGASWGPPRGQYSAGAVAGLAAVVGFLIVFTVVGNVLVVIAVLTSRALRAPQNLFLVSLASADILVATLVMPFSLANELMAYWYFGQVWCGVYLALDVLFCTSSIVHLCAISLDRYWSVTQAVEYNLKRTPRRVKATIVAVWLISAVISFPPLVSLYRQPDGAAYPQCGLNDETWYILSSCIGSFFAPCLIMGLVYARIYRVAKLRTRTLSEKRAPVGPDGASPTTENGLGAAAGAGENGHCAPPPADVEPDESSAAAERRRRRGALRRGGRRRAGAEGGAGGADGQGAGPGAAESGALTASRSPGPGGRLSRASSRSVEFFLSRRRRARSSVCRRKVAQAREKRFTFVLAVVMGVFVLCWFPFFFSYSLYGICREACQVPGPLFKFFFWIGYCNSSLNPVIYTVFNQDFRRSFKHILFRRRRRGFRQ

COc1ccc(N2CCN(C(=O)CCNS(=O)(=O)c3ccc(Br)s3)CC2)cc1
cell count [1]: 338
inhibition [1]: 2.9% (inactive)
inhibition of aggregation [2]: -0.1% (inactive)
nuclei count [2]: 101%
inhibition [3]: -297% (inactive)
nuclei count [3]: 108%
fluorescence slope [4]: -0.423 (inactive)
NADPH fluorescence slope [5]: -0.000118 (inactive)
slope [6]: 0.00529 (inactive)
inhibition [7]: 7.87% (inactive)
inhibition [8]: 12.4% (inactive)

CCOC(=O)N1CCN(Cc2nc3c(c(=O)[nH]c(=O)n3C)n2Cc2cc(C)ccc2C)CC1
cell count [1]: 693
inhibition [1]: -2.2% (inactive)
inhibition of aggregation [2]: -78% (inactive)
nuclei count [2]: 115%
inhibition [3]: -103% (inactive)
nuclei count [3]: 119%
fluorescence slope [4]: -0.505 (inactive)
NADPH fluorescence slope [5]: -5.3e-05 (inactive)
slope [6]: 0.00433 (inactive)
inhibition [7]: 19.2% (inactive)
inhibition [8]: 27.4% (inactive)

Fc1cccc(-c2cc3nc4c(c(N5CCN(c6cnccn6)CC5)n3n2)CCCC4)c1
cell count [1]: 468
inhibition [1]: -3.1% (inactive)
inhibition of aggregation [2]: -5.2% (inactive)
nuclei count [2]: 101%
inhibition [3]: -80.1% (inactive)
nuclei count [3]: 100%
fluorescence slope [4]: -0.622 (inactive)
NADPH fluorescence slope [5]: -2.7e-05 (inactive)
slope [6]: 0.00757 (inactive)
inhibition [7]: -15.7% (inactive)
inhibition [8]: -16.1% (inactive)

CC1Cc2nc(SCC(=O)N3CCCc4ccccc43)n(C)c(=O)c2S1 (configuration not stated)
cell count [1]: 647
inhibition [1]: 0.5% (inactive)
inhibition of aggregation [2]: -0.9% (inactive)
nuclei count [2]: 46.7%
inhibition [3]: 5.3% (inactive)
nuclei count [3]: 118%
fluorescence slope [4]: -0.543 (inactive)
NADPH fluorescence slope [5]: -1.5e-05 (inactive)
slope [6]: 0.00618 (inactive)
inhibition [7]: 6% (inactive)
inhibition [8]: 20.4% (inactive)

COCCn1c(CN(Cc2ccccc2)Cc2ccccc2)nc2c1c(=O)n(C)c(=O)n2C
cell count [1]: 633
inhibition [1]: -19% (inactive)
inhibition of aggregation [2]: -10.5% (inactive)
nuclei count [2]: 100%
inhibition [3]: -48.5% (inactive)
nuclei count [3]: 115%
fluorescence slope [4]: -0.56 (inactive)
NADPH fluorescence slope [5]: 6.1e-06 (inactive)
slope [6]: 0.00386 (inactive)
inhibition [7]: 18.4% (inactive)
inhibition [8]: 23.3% (inactive)

COc1ccccc1OCc1ccc(C(=O)Nc2ccncc2)o1
cell count [1]: 729
inhibition [1]: -7.3% (inactive)
inhibition of aggregation [2]: -9.4% (inactive)
nuclei count [2]: 83.1%
inhibition [3]: -69% (inactive)
nuclei count [3]: 120%
fluorescence slope [4]: -0.508 (inactive)
NADPH fluorescence slope [5]: -5.2e-05 (inactive)
slope [6]: 0.00528 (inactive)
inhibition [7]: 8.87% (inactive)
inhibition [8]: -20.1% (inactive)

CN1CCN(c2nc3c(c(=O)[nH]c(=O)n3C)n2CCOc2ccccc2)CC1
cell count [1]: 311
inhibition [1]: 6.2% (inactive)
inhibition of aggregation [2]: 0.9% (inactive)
nuclei count [2]: 108%
inhibition [3]: -45.8% (inactive)
nuclei count [3]: 116%
fluorescence slope [4]: -0.489 (inactive)
NADPH fluorescence slope [5]: -4.3e-05 (inactive)
slope [6]: 0.00596 (inactive)
inhibition [7]: 3.18% (inactive)
inhibition [8]: 27.3% (inactive)

COc1ccc(-c2cc(N3CCCC3)n3ncnc3n2)cc1
cell count [1]: 640
inhibition [1]: 11.9% (inactive)
inhibition of aggregation [2]: 7.3% (inactive)
nuclei count [2]: 118%
inhibition [3]: -3.2% (inactive)
nuclei count [3]: 102%
fluorescence slope [4]: -0.473 (inactive)
NADPH fluorescence slope [5]: -2.2e-05 (inactive)
slope [6]: 0.00575 (inactive)
inhibition [7]: -11.3% (inactive)
inhibition [8]: -11.7% (inactive)

O=C(NCc1ccccc1)C1CCCN(S(=O)(=O)c2cccnc2)C1 (configuration not stated)
cell count [1]: 230
inhibition [1]: -0.7% (inactive)
inhibition of aggregation [2]: 0.8% (inactive)
nuclei count [2]: 92.5%
inhibition [3]: -59.6% (inactive)
nuclei count [3]: 98.3%
fluorescence slope [4]: -0.549 (inactive)
NADPH fluorescence slope [5]: -1.4e-05 (inactive)
slope [6]: 0.0054 (inactive)
inhibition [7]: 5.96% (inactive)
inhibition [8]: 11% (inactive)

COc1ccc(CC(=O)N2CCOCC2)cc1OC
cell count [1]: 383
inhibition [1]: -0.8% (inactive)
inhibition of aggregation [2]: 4.3% (inactive)
nuclei count [2]: 106%
inhibition [3]: -53.3% (inactive)
nuclei count [3]: 111%
fluorescence slope [4]: -0.428 (inactive)
NADPH fluorescence slope [5]: -5.5e-05 (inactive)
slope [6]: 0.00535 (inactive)
inhibition [7]: 15.7% (inactive)
inhibition [8]: 26.1% (inactive)

Cc1ccc(S(=O)(=O)N2CCN(C(=O)CN3CCOCC3)C2C(C)C)cc1 (configuration not stated)
cell count [1]: 309
inhibition [1]: -5% (inactive)
inhibition of aggregation [2]: -6.9% (inactive)
nuclei count [2]: 105%
inhibition [3]: -99.4% (inactive)
nuclei count [3]: 105%
fluorescence slope [4]: -0.621 (inactive)
NADPH fluorescence slope [5]: 6.8e-06 (inactive)
slope [6]: 0.0064 (inactive)
inhibition [7]: 4.53% (inactive)
inhibition [8]: 12.9% (inactive)

COc1cc(C2c3c(n[nH]c3C)C(=O)N2c2ccc(C)cc2)ccc1O (configuration not stated)
cell count [1]: 335
inhibition [1]: -8.1% (inactive)
inhibition of aggregation [2]: -6% (inactive)
nuclei count [2]: 86.3%
inhibition [3]: -34.1% (inactive)
nuclei count [3]: 112%
fluorescence slope [4]: -0.586 (inactive)
NADPH fluorescence slope [5]: -2.8e-05 (inactive)
slope [6]: 0.00346 (inactive)
inhibition [7]: 3.65% (inactive)
inhibition [8]: -2.36% (inactive)
